# In all, about 330,000 compounds went through this assay and about 980 (0.3%) were called active.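 Rule for the calls: active = percent response vs DMSO below 50%; inconclusive = fewer than 70 events counted for the yeast strain; inactive = the rest.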 Shown is part of a subset that was picked to be rich in actives.
# Assay: compounds altering RPL19A-GFP fluorescence, TOR branch – cell-based, S. cerevisiae, multiplex flow cytometry, MLPCN, primary screen (AID 2025);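 note: median channel GFP fluorescence of the barcoded RPL19A-GFP strain; ratio of sample median GFP to plate DMSO average so 100% = DMSO; lower means less RPL19A-GFP as with rapamycin TOR inhibition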
# Conditions: S. cerevisiae RPL19A-GFP strain, 3 h, at 10 µM, active compounds read low
row,Structure (SMILES),percent response vs DMSO
1,Cc1cc2c(cc1C)N(Cc1ccccc1)C1=NCCCN12,101% (inactive)
2,O=C(NNS(=O)(=O)Cc1ccccc1)c1ccc([N+](=O)[O-])cc1,44.4% [may fluoresce violet] (active)
3,CC(=O)Nc1ccc(NC(=O)CS(=O)(=O)c2cn(CC(=O)N3CCCCC3)c3ccccc23)cc1,97.7% (inactive)
4,O=P(c1cccs1)(c1cccs1)c1cccs1,98.8% (inactive)
5,O=C(N/N=C/c1ccc(Cl)c(Cl)c1)c1ccc2nc[nH]c2c1,99.3% (inactive)
6,CCCN1CCN(C(=O)CCCNC(=O)c2ccc(Cl)cc2)CC1,98.3% (inactive)
7,Cc1ccc(OCCCCN2CCCCC2)c(Br)c1,96.8% (inactive)
8,Cc1cc(OCC(=O)Nc2c(C)n(C)n(-c3ccccc3)c2=O)ccc1[N+](=O)[O-],97.2% (inactive)
9,COc1cccc(C2SCC(=O)N2c2cccc(C)c2)c1OC (stereo unspecified),49.7% [may fluoresce violet] (active)
10,CCc1ccc(-c2cc(C)no2)cc1S(=O)(=O)NCCc1ccc(S(N)(=O)=O)cc1,33.8% [may fluoresce violet] (active)
11,O=C1CSC(=S)N1c1ccc(Cl)c(Cl)c1,109% (inactive)
12,CCOC(=O)C1CCCN(C(=O)CSc2nnc3nc(C)cc(C)n23)C1 (stereo unspecified),93.7% (inactive)
13,COc1ccc(CNC(=O)C2CCN(C(=O)c3ccccc3)CC2)cc1,82.1% (inactive)
14,COc1ccc(-n2nnnc2SCc2nc(N)nc(N3CCOCC3)n2)cc1,48.8% [may fluoresce violet] (active)
15,CN(CC(=O)Nc1ccccc1Cl)C(=O)c1ccccc1SCC(=O)N1CCCC1,94.7% (inactive)
16,COc1ccc(-c2nnn(Cc3nc(N)nc(N4CCCCC4)n3)n2)cc1,98.7% (inactive)
17,Cn1ccs/c1=N\S(=O)(=O)c1ccc(C(C)(C)C)cc1,43.3% [may fluoresce violet] (active)
18,COc1ccccc1CN1CCCC(N2CCN(c3ccc(F)cc3)CC2)C1 (stereo unspecified),30.8% [may fluoresce violet] (active)
19,O=C1CSC(c2cccc(F)c2)N1c1ccc(O)cc1 (stereo unspecified),95.8% (inactive)
20,CC(C)(C)C(=O)Nc1ccc(-c2cn3cccnc3n2)cc1,105% (inactive)
21,O=C(NCc1ccncc1)C1CCN(C(=O)c2cccc(Cl)c2)CC1,42.1% [may fluoresce violet] (active)
22,C=CCNC(=O)C12CC3CC(C1)CC(C(=O)NCC=C)(C3)C2,98.2% (inactive)

row,Structure (SMILES),percent response vs DMSO
1,Cn1ccsc1=NC(=O)c1cc(S(=O)(=O)N2CCOCC2)ccc1Cl,101% (inactive)
2,O=C(CSc1ccccn1)Nc1nc2c(ccc3ccccc32)s1,106% (inactive)
3,O=C(CNC(=O)c1ccccc1)Oc1ccc([N+](=O)[O-])cc1,103% (inactive)
4,CC(=O)c1c(C)c[nH]c1C,101% (inactive)
5,Cc1cc(=O)oc2c(C)c(OCC(=O)NCCN3CCOCC3)ccc12,97.4% (inactive)
6,CSc1nc2nc3c(c(=O)n2[nH]1)CCC3,89.8% (inactive)
7,COc1cc(C(C(=O)NC2CCCC2)N(C(=O)c2ccco2)c2ccccc2C(C)=O)cc(OC)c1OC (stereo unspecified),108% (inactive)
8,O=C(C[C@H]1C/C=C\C[C@@H](NC(=O)OCC2c3ccccc3-c3ccccc32)C(=O)O[C@@H](c2ccccc2)CNC1=O)N[C@H](CO)Cc1ccccc1,101% (inactive)
9,O=C(Nc1ccccc1)c1nnsc1S(=O)(=O)c1ccc(Cl)cc1,46.8% (active)
10,O=C(CSc1ncccn1)NCCc1ccccc1,99.8% (inactive)
11,COc1ccc(CSc2nnnn2-c2ccc(C(=O)O)cc2)cc1,99.4% (inactive)
12,COc1cc(CN2CCCC(C(=O)c3ccc(SC)cc3)C2)cc(Cl)c1O (stereo unspecified),40.5% [may fluoresce violet] (active)
13,Cc1ccccc1S(=O)(=O)Cc1ccc(C(=O)NCCN2CCCCC2C)o1 (stereo unspecified),34.3% [may fluoresce violet] (active)
14,CCOc1ccc(C(C(=O)NC2CCCC2)N(C(=O)c2snc(C(N)=O)c2N)C2CCCC2)cc1 (stereo unspecified),95.8% (inactive)
15,COc1ccc(CCNc2cc(N3CCN(C(=O)c4ccccc4OC)CC3)ccc2[N+](=O)[O-])cc1OC,19.6% [may fluoresce violet] (active)
16,CC(CN1CCOCC1)OC(=O)c1ccc(C(C)(C)C)cc1 (stereo unspecified),105% (inactive)
17,COc1cccc(N=c2oc3c(C)ncc(CO)c3cc2C(N)=O)c1,95% (inactive)
18,COc1ccccc1/C=C/C(=O)OCC(=O)NC1CCCCCC1,96.2% (inactive)
19,CC1(C)CC2CC(C)(CN2c2ncnc3ccc(Br)cc23)C1 (stereo unspecified),105% (inactive)
20,O=C(CN1CCCC1)N1CCN(c2ccccc2)CC1,90.5% (inactive)
21,CC(C)COP(=O)(c1ccc(N(C)C)cc1)C(Nc1ccccc1)c1cccnc1 (stereo unspecified),100% (inactive)
22,Cc1cc(C)cc(N(CC(=O)NC2CCCC2)C(=O)CCC(=O)Nc2nccs2)c1,103% (inactive)

row,Structure (SMILES),percent response vs DMSO
1,Cc1ccccc1-c1cc(C(=O)NCC2CC2)n(CC2CC(c3cccnc3)=NO2)n1 (stereo unspecified),104% (inactive)
2,CCOc1ncccc1C(=O)OCC(=O)NC1CC1,99.9% (inactive)
3,O=C(c1cccc(Cl)c1)N1CCN(Cc2ccccc2)CC1,103% (inactive)
4,CCC(Oc1ccccc1)C(=O)NCc1cccnc1 (stereo unspecified),100% (inactive)
5,CCOC(=O)c1nnn(-c2nonc2-n2cccc2)c1CN1CCOCC1,95.3% (inactive)
6,CCOC(=O)C1CCN(C(=O)CN2C(=O)c3cccnc3Oc3ccc(C)cc32)CC1,97.7% (inactive)
7,O=C1COc2ccc(S(=O)(=O)NCCc3ccc(Cl)cc3)cc2N1,103% (inactive)
8,CCC(c1nnnn1Cc1ccco1)N(CCc1ccccc1)Cc1cc2cccc(C)c2[nH]c1=O (stereo unspecified),100% (inactive)
9,COc1cc(C(=O)NC2CCN(C)CC2)ccc1Nc1ncc2c(n1)N(C1CCC(O)CC1)CCC(=O)N2C (stereo unspecified),90.7% (inactive)
10,CCn1cc(C(=O)OCC(=O)Nc2cccc(C)c2)c(=O)c2ccc(C)nc21,96.6% (inactive)
11,COc1ccccc1OCCNc1cc(N2CCOCC2)ccc1[N+](=O)[O-],99.1% (inactive)
12,O=C(c1ccccc1)N1CCN(c2ccc([N+](=O)[O-])c(NCc3ccco3)c2)CC1,98.5% (inactive)
13,Cc1nc2ccccc2c(=O)n1NC(=O)c1ccccc1,100% (inactive)
14,O=C(CCC(=O)N1CCN(S(=O)(=O)c2ccccc2)CC1)NC1CCCc2ccccc21 (stereo unspecified),101% (inactive)
15,Cc1nc2c(ncn2-c2ccccc2)c(=O)n1NC(=O)CN1CCCC1,27.7% [may fluoresce violet] (active)
16,COc1ccccc1CNC(=O)C1CCN(S(=O)(=O)c2ccc3c(c2)CC(C)N3C(=O)C2CC2)CC1 (stereo unspecified),102% (inactive)
17,COCCN(CCOC)S(=O)(=O)c1ccc(C(=O)Nc2nc3c(s2)CCc2ccccc2-3)cc1,25.1% [may fluoresce violet] (active)
18,Cc1cc(NC(=O)CCC(=O)N(CC(=O)NC2CCCC2)c2ccc(F)cc2)no1,100% (inactive)
19,CCCS(=O)(=O)N1CCCC(C(=O)NCCN2CCCCC2C)C1 (stereo unspecified),104% (inactive)
20,Cc1ccc(SCCSc2ncccn2)cc1,109% (inactive)
21,Cc1ccc(CNC(=O)CCS(=O)(=O)c2ccc3c(c2)CC(C)N3C(=O)C2CC2)o1 (stereo unspecified),17.4% [may fluoresce violet] (active)
22,CCCc1ccc(-c2c(C)sc(NC(=O)c3ccnn3C)c2C#N)cc1,98% (inactive)

row,Structure (SMILES),percent response vs DMSO
1,Cc1cc(NC(=O)CSc2nccn2-c2ccc([N+](=O)[O-])cc2)no1,98.9% (inactive)
2,COc1ccc(S(=O)(=O)N2CCOC2CNC(=O)C(=O)NCc2ccncc2)cc1C (stereo unspecified),99.3% (inactive)
3,O=C(CNC(=O)c1ccc(Cl)cc1Cl)NCC(=O)Nc1ccccc1N1CCOCC1,100% (inactive)
4,COc1ccc(CN(Cc2ccco2)S(=O)(=O)c2ccc(S(=O)(=O)N3CCCC3)cc2)cc1,107% (inactive)
5,CCC(=O)Nc1ccc(C(=O)N2CCN(C(=O)c3ccco3)CC2)cc1,94.2% (inactive)
6,C=CCOC(=O)C1=C(C)OC(N)=C(C#N)C1c1ccc(F)cc1 (stereo unspecified),91.2% (inactive)
7,CC(C)(C)NC(=O)CN(Cc1cccs1)C(=O)CNS(=O)(=O)c1ccccc1,107% (inactive)
8,Cc1cccn2c(=O)c3cc(C#N)c(=O)n(CCCN4CCOCC4)c3nc12,37.1% [may fluoresce violet] (active)
9,CC(C)(C)NC(=O)C(c1ccc(Cl)cc1)N(CCO)C(=O)c1snc(C(N)=O)c1N (stereo unspecified),99.5% (inactive)
10,Cc1cccn2c(=O)c3cc(C(=O)NCC4CCCO4)c(=N)n(Cc4ccc(F)cc4)c3nc12 (stereo unspecified),97.2% (inactive)
11,COc1c(C)c2c(c(O)c1C/C=C(\C)CCC(=O)O)C(=O)OC2,39.1% [may fluoresce violet] (active)
12,CCCC(NC(=O)c1ccco1)c1nc2ccccc2[nH]1 (stereo unspecified),104% (inactive)
13,COc1ccc(CN2CCCC(N3CCc4ccccc4C3)C2)c(O)c1 (stereo unspecified),101% (inactive)
14,Cc1ccc(N2CCN(S(=O)(=O)c3ccc(F)cc3)CC2)c(C)c1,94.2% (inactive)
15,COc1ccc(C(=O)NC2CC2)cc1OC1CCN(Cc2ccc(SC)cc2)CC1,101% (inactive)
16,COC(=O)c1cc(C(=O)OCC(=O)Nc2cc(C)on2)cc([N+](=O)[O-])c1,41.7% [may fluoresce violet] (active)
17,O=C1CN(C(=O)COC(=O)c2cnc(Cl)c(Cl)c2)c2ccccc2N1,18.6% [may fluoresce violet] (active)
18,CCOC(=O)N1CCC(N(CCOC)C(=O)Nc2ccc(C)c(C)c2)CC1,89.6% (inactive)
19,CCOC(=O)C1CCCCN1Cc1ccc(OC)c(OC)c1OC (stereo unspecified),94.8% (inactive)
20,CCN(CC)c1ccc(C(=O)N/N=C(\C)c2cccc(OC)c2)cc1,103% (inactive)
21,Cc1cccc(NC(=O)c2ccc3nsnc3c2)c1C,103% (inactive)
22,Cc1ccc(C)c(OCC(=O)N2CCN(C(=O)c3ccco3)CC2)c1,110% (inactive)

row,Structure (SMILES),percent response vs DMSO
1,CCC(=O)N1c2ccc(S(=O)(=O)CCC(=O)N3CCN(c4ccccc4)CC3)cc2CC1C (stereo unspecified),105% (inactive)
2,Cn1c(=O)oc2cc(S(=O)(=O)NCCC(=O)NCc3ccccc3Cl)ccc21,106% (inactive)
3,Cc1nc(C)c(C(=O)Nc2cccc(C)c2C)o1,98.6% (inactive)
4,Cc1cccc(OCC(=O)NC2CC(C)(C)NC(C)(C)C2)c1,98.6% (inactive)
5,Cc1ccc(C23CC4CC(CC(C(=O)NCC(=O)O)(C4)C2)C3)cc1,30% [may fluoresce violet] (active)
6,Cc1c(NC(=O)c2c([N+](=O)[O-])cnn2C)c(=O)n(-c2ccccc2)n1C,41.5% [may fluoresce violet] (active)
7,COCCN(C(=O)CSCc1ccc(C)cc1)c1c(N)n(CC(C)C)c(=O)[nH]c1=O,93.3% (inactive)
8,CCN(CC(=O)NC(=O)NCc1ccccc1)Cc1nc2ccccc2c(=O)[nH]1,102% (inactive)
9,O=C(CC(NS(=O)(=O)c1ccc(Cl)cc1)c1ccco1)NC1CCCC1 (stereo unspecified),96.4% (inactive)
10,O=C(O)c1ccc(COc2c(F)c(F)cc(F)c2F)o1,97% (inactive)
11,O=C1CC(=O)Nc2cc(S(=O)(=O)N3CCN(c4cccc(C(F)(F)F)c4)CC3)ccc2N1,97.6% (inactive)
12,CCOc1ncccc1C(=O)OCC(=O)N1c2ccccc2CC1C (stereo unspecified),95.9% (inactive)
13,O=C1COc2ccc(C(=O)COC(=O)CCOc3ccccc3)cc2N1,97.8% (inactive)
14,O=C(COC(=O)CNC(=O)C1CCCCC1)Nc1cccc(F)c1,100% (inactive)
15,OCC(O)CN(c1ccccc1)c1ccccc1 (stereo unspecified),94.3% (inactive)
16,O=C(CCc1ccc(S(=O)(=O)N2CCOCC2)cc1)NN=C1CCCCCCC1,101% (inactive)
17,Cc1noc(C)c1-c1ccc2ncnc(NC(C)c3ccco3)c2c1 (stereo unspecified),99.4% (inactive)
18,O=C(CCNC(=O)c1ccc(Br)cc1)NCCCc1ccccc1,101% (inactive)

# — PubChem BioAssay AID2025 (NMMLSC, 2009)
